Test results reported in PubChem BioAssay (Tox21).
Values joined by “and” are separate entries in the source; they are usually repeats but may differ in a detail not shown here. Equal values may be shown once. Inconclusive results are not listed. Entries that show only a call come without a potency. Some compounds were tested as several samples or in several runs, with calls that do not always agree. Active and inactive are the calls of the source. Unless noted, calls follow the shape of the dose curve; as a rule, active = well fitted curve in the direction sought with a large enough effect in the repeat runs; inconclusive = weak or mixed curves; inactive = no such curve, though single readings can be large; an effect the other way counts as inactive or inconclusive.

Legend:
[1] = molecular target: Retinoic acid receptor RXR-alpha (Homo sapiens) (UniProt P19793); assay: qHTS assay to identify small molecule agonists of the RXR signaling pathway (AID 1159527; calls by dose curve; also: nearly all actives have a fitted effect of over 35% in size; also: potency is read from the fitted curve at half-maximal effect)
How it was run: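 Agonist mode; 9-cis retinoic acid positive control. HEK 293T UAS-bla reporter cells, 2% charcoal-stripped FBS, 16 hr compound exposure at 37 C/5% CO2. LiveBLAzer B/G FRET substrate 2 hr RT; ex 405, em 460/530 nm.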

[2] = qHTS assay to identify small molecule agonists of the RXR signaling pathway - cell viability counter screen (AID 1159529); also: series mostly up to about 77 µM; nearly all actives have a fitted effect of over 50% in size
How it was run: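 Luminescence from CellTiter-Glo (30 min, RT) measured viability in the same wells as the beta-lactamase reporter readout. Cells: GeneBLAzer RXR-alpha HEK 293T, 2% charcoal-stripped FBS. Compound exposure 16 hr, 37 C.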

[3] = qHTS assay to identify small molecule antagonists of the retinoid acid receptor (RAR) signaling pathway - cell viability counter screen (AID 1159551); also: nearly all actives have a fitted effect of over 35% in size
How it was run: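 Cytotoxicity counter screen in C3RL4 cells: 6 h compound exposure with 1 uM retinol (final), viability from cellular ATP by luminescence.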

[4] = qHTS assay to identify small molecule antagonists of the retinoic acid receptor (RAR) signaling pathway (AID 1159552; also: nearly all actives have a fitted effect of over 50% in size)
How it was run: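 Luminescence from a RARE luciferase reporter in C3RL4 cells served as read-out. Cells received compounds together with 1 uM final retinol and incubated 6 hr at 37 C before detection reagent was added for 30 min at room temperature.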

[5] = qHTS assay to identify small molecule agonists of the retinoic acid receptor (RAR) signaling pathway (AID 1159553)
How it was run: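 Agonist activity was scored in C3RL4 cells bearing a retinoic acid response element luciferase construct. Cells were treated with compounds for 6 hr at 37 C, and luciferase signal was measured as luminescence.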

[6] = qHTS assay to identify small molecule antagonists of the estrogen related receptor (ERR) signaling pathway from Tox21 library - cell viability counter screen (AID 1224834); also: nearly all actives have a fitted effect of over 30% in size
How it was run: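 Cytotoxicity of test substances is gauged in the same ERR cells used for the antagonist screen, after 17.5 h of compound treatment at 37 C, by CellTiter-Fluor fluorescence measured after 30 min.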

[7] = qHTS assay to identify small molecule agonists of the constitutive androstane receptor (CAR) signaling pathway - cell viability counter screen (AID 1224836); also: series mostly up to about 92 µM; nearly all actives have a fitted effect of over 45% in size
How it was run: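 Viability read-out: CellTiter-Fluor fluorescence after 23 h compound exposure at 37 C/5% CO2 in double-stable HepG2-CYP2B6-hCAR cells, with PK11195 present at 0.75 uM final; compounds tested in 15-point titration.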

[8] = qHTS assay to identify small molecule antagonists of the constitutive androstane receptor (CAR) signaling pathway - cell viability counter screen (AID 1224837); also: series mostly up to about 92 µM; nearly all actives have a fitted effect of over 45% in size
How it was run: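 Multiplexed cytotoxicity read-out for the CAR antagonist screen: double-stable HepG2-CYP2B6-hCAR cells co-treated with 50 nM CITCO (final) and compound over 15 concentrations, incubated 23 hr, then assessed by CellTiter-Fluor fluorescence.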

[9] = qHTS assay to identify small molecule antagonists of the estrogen related receptor signaling pathway with the pleiotropic PPARgamma coactivator (PGC) from Tox21 10K library - cell viability counter screen (AID 1224840; active = well fitted cell-killing curve with a large enough effect in the repeat runs, not every such curve was filed as active; also: nearly all actives have a fitted effect of over 40% in size)
How it was run: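 Step one, plate 2,000 PGC/ERR cells per well; step two, incubate 6 h at 37 C/5% CO2; step three, pin-transfer compounds; step four, incubate 17.5 h; step five, add CellTiter-Fluor and read fluorescence after 30 min.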

[10] = molecular target: Nuclear receptor subfamily 1 group I member 3 (Homo sapiens) (UniProt Q14994); assay: qHTS assay to identify small molecule antagonists of the constitutive androstane receptor (CAR) signaling pathway (AID 1224838); also: nearly all actives have a fitted effect of over 40% in size
How it was run: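 Compounds were titrated across 15 concentrations onto HepG2 cells double-stably expressing hCAR and a CYP2B6-2.2kb reporter, together with 50 nM CITCO (final). After 24 h at 37 C, luciferase activity was measured by luminescence.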

[11] = molecular target: Nuclear receptor subfamily 1 group I member 3 (Homo sapiens) (UniProt Q14994); assay: qHTS assay to identify small molecule agonists of the constitutive androstane receptor (CAR) signaling pathway (AID 1224839);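 also: HepG2 cells stably carrying human CAR and a CYP2B6 luciferase reporter; series mostly up to about 92 µM; nearly all actives have a fitted effect of over 15% in size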
How it was run: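 Luminescence read-out (ONE-Glo, 30 min, room temperature) from double-stable HepG2-CYP2B6-hCAR cells exposed 24 h to 15-point compound series in presence of 0.75 uM PK11195 final.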

[12] = molecular target: Luciferin 4-monooxygenase (Photinus pyralis) (UniProt P08659); assay: qHTS assay to identify small molecule inhibitors of firefly luciferase (AID 1224835); also: series mostly up to about 120 µM; nearly all actives have a fitted effect of over 25% in size
How it was run: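 Quantitative HTS format; KM concentrations of both substrates. Purified P. pyralis FLuc activity quantified from luminescence images.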

[13] = qHTS assay to identify small molecule antagonists of the estrogen related receptor signaling pathway with the pleiotropic PPARgamma coactivator (PGC) from Tox21 10K library (AID 1224841; call rule not given here; also: actives are mostly falling curves and most rising ones were filed inactive; nearly all actives have a fitted effect of over 50% in size; also: potency is read from the fitted curve at half-maximal effect)
How it was run: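 Antagonism in this quantitative HTS is taken from loss of luciferase signal in PGC/ERR cells. Cells (2,000/well) are treated with compounds in DMSO after a 6 h settling period and read by One-Glo luminescence after 18 h.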

[14] = qHTS assay to identify small molecule agonists of the estrogen related receptor signaling pathway with the pleiotropic PPARgamma coactivator (PGC) from Tox21 10K library (AID 1224842); also: nearly all actives have a fitted effect of over 15% in size
How it was run: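 PGC/ERR reporter cells (NTP line) were seeded 2,000 per well, rested 6 h at 37 C/5% CO2, then pin-dosed with compounds in DMSO for 18 h at 37 C; luciferase read by One-Glo luminescence after 30 min at room temperature.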

[15] = qHTS assay to identify small molecule antagonists of the estrogen related receptor (ERR) signaling pathway - cell viability counter screen (AID 1224818);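 also: series mostly up to about 46 µM; viability measured after 17.5 h of compound exposure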
How it was run: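 Cells carrying the ERR pathway reporter were seeded and incubated for 6 hours before compound addition. After a 17.5-hour exposure at 37 C, live-cell protease activity was measured by CellTiter-Fluor fluorescence following 30 minutes of incubation.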

[16] = qHTS assay to identify small molecule antagonists of the estrogen related receptor (ERR) signaling pathway (AID 1224819; also: nearly all actives have a fitted effect of over 50% in size; also: potency is read from the fitted curve at half-maximal effect)
How it was run: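 Compounds dissolved in DMSO were pin-transferred onto ERR cells that had been plated 6 h earlier, and cells were then incubated 18 h at 37 C; signal was luciferase luminescence via One-Glo.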

[17] = qHTS assay to identify small molecule agonists of the estrogen related receptor (ERR) signaling pathway (AID 1224820)
How it was run: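 Quantitative HTS of the LOPAC library used NTP ERR reporter cells treated 18 h at 37 C. Signal is luminescence after One-Glo addition and a 30 min room-temperature incubation.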

[18] = qHTS assay to identify small molecule antagonists of the estrogen related receptor signaling pathway with the pleiotropic PPARgamma coactivator (PGC) cell viability counter screen (AID 1224822;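 also: series mostly up to about 46 µM; viability read after 17.5 h compound exposure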)
How it was run: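 Seed PGC/ERR cells (2,000/well); incubate 6 h at 37 C/5% CO2; pin-transfer compounds in DMSO; incubate 17.5 h at 37 C; add CellTiter-Fluor; after 30 min read fluorescence.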

[19] = qHTS assay to identify small molecule agonists of the estrogen related receptor signaling pathway with the pleiotropic PPARgamma coactivator (PGC) (AID 1224823)
How it was run: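 Cell-based luciferase assay in the NTP-supplied PGC/ERR line, 2,000 cells/well; 18 h compound exposure at 37 C, luminescence after One-Glo.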

[20] = system: estrogen-related receptor alpha (ERRalpha) with PGC-1alpha coactivator, human; assay: qHTS assay to identify small molecule antagonists of the estrogen related receptor signaling pathway with the pleiotropic PPARgamma coactivator (PGC) (AID 1224821; calls by dose curve)
How it was run: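 Quantitative HTS for antagonism: PGC/ERR cells received compounds after 6 h attachment and were incubated 18 h at 37 C, with luminescence (One-Glo) as the endpoint.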

Sequence of Nuclear receptor subfamily 1 group I member 3 (Homo sapiens) (Q14994 whole entry, looked up): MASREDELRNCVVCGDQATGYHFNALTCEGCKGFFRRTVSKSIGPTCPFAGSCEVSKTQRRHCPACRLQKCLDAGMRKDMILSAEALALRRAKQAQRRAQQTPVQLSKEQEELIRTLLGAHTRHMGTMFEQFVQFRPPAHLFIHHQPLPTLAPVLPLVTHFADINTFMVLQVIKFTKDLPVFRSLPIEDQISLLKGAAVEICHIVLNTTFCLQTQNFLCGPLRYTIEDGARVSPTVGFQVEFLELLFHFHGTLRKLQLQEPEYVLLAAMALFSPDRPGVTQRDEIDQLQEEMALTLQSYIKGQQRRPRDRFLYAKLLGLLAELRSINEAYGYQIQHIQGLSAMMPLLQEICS
Sequence of Retinoic acid receptor RXR-alpha (Homo sapiens) (P19793 whole entry, looked up): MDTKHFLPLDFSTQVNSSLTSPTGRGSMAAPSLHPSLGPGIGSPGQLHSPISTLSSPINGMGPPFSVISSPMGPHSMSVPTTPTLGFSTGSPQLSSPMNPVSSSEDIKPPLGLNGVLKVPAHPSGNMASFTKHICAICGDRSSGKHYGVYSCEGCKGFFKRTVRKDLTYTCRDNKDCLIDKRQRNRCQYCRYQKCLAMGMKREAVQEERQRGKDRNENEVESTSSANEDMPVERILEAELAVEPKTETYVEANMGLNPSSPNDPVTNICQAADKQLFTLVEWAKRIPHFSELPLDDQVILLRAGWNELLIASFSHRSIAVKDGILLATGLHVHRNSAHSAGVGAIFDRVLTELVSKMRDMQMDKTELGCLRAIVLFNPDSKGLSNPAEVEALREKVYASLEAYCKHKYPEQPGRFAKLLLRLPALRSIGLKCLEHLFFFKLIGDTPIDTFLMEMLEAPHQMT
Sequence of Luciferin 4-monooxygenase (Photinus pyralis) (P08659 whole entry, looked up): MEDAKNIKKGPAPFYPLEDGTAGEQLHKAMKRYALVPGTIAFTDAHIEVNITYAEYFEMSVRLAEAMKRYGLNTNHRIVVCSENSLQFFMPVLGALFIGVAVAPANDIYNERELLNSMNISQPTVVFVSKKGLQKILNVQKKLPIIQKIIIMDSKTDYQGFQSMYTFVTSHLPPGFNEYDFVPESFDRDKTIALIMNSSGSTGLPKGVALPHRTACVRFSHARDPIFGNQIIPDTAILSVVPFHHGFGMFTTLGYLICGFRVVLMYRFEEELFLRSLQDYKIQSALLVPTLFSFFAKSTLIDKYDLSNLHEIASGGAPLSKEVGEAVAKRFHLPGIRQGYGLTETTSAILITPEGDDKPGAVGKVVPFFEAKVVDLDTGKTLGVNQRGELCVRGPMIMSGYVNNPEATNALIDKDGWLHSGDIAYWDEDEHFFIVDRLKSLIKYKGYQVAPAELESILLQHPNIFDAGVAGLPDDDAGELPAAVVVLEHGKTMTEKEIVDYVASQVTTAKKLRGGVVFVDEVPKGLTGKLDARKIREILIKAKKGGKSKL

| SMILES | Potency [1] | Potency [2] | Potency [3] | Potency [4] | Potency [5] | Potency [6] | Potency [7] | Potency [8] | Potency [9] | Potency [10] | Potency [11] | Potency [12] | Potency [13] | Potency [14] | outcome [15] | Potency [16] | outcome [17] | Potency [18] | outcome [19] | outcome [20] |
| --- | --- | --- | --- | --- | --- | --- | --- | --- | --- | --- | --- | --- | --- | --- | --- | --- | --- | --- | --- | --- |
| CCCCCCCC(=O)OCC(COC(=O)CCCCCCC)OC(=O)CCCCCCC | inactive | inactive | inactive | inactive | inactive | inactive | inactive | inactive | inactive |  |  |  |  |  |  |  |  |  |  |  |
| CN(N=O)C(=O)N[C@@H]1[C@@H](O)[C@H](O)[C@@H](CO)O[C@@H]1O | inactive | inactive | inactive | inactive | inactive | inactive | inactive |  |  | inactive | inactive |  |  |  |  |  |  |  |  |  |
| O=c1[nH]cnc2c1ncn2[C@H]1CC[C@@H](CO)O1 | inactive | inactive | inactive | inactive | inactive | inactive | inactive | inactive |  | inactive | inactive | inactive | inactive | inactive |  |  |  |  |  |  |
| C=CCc1ccc(O)c(OC)c1 | inactive | inactive | inactive | inactive | inactive | inactive | inactive | inactive | inactive | inactive | inactive | inactive |  |  |  |  |  |  |  |  |
| Oc1ccccc1 | inactive and 11 µM (active) | inactive | inactive | inactive | inactive | inactive | inactive | inactive | inactive | inactive | inactive |  |  |  |  |  |  |  |  |  |
| CN(C)C(=O)Nc1ccc(Cl)c(Cl)c1 | inactive and 19.5 µM (active) | inactive | inactive | inactive | inactive | inactive | inactive |  | inactive | inactive |  |  | inactive | inactive |  |  |  |  |  |  |
| NC(CO)(CO)CO | inactive | inactive | inactive | inactive | inactive | inactive | inactive |  |  | inactive | inactive |  |  |  |  |  |  |  |  |  |
| CS(=O)(=O)OCCCCOS(C)(=O)=O | inactive and 17.4 µM (active) | inactive | inactive | inactive | inactive | inactive | inactive |  | inactive |  |  | inactive | 30.7 µM (active) and inactive | inactive |  |  |  |  |  |  |
| Cc1ncc([N+](=O)[O-])n1CCO | inactive | inactive | inactive | inactive | inactive | inactive | inactive | inactive |  | inactive | inactive | inactive | inactive | inactive |  |  |  |  |  |  |
| CCN(CC)C(=O)c1cccc(C)c1 | inactive | inactive | inactive | inactive | inactive | inactive | inactive | inactive |  |  |  |  | inactive | inactive |  |  |  |  |  |  |
| C=C(C)C(=O)OCC(C)O (stereo not given) | inactive | inactive | inactive | inactive | inactive | inactive | inactive |  | inactive | inactive | inactive |  |  |  |  |  |  |  |  |  |
| CC(C)C(=O)Nc1ccc([N+](=O)[O-])c(C(F)(F)F)c1 | inactive | inactive | inactive | inactive | inactive |  | inactive | inactive |  | inactive | inactive |  | 28.1 µM (active) and 30.6 µM (active) and 21.1 µM (active) | inactive | inactive | 22.8 µM (active) | inactive | inactive | inactive |  |
| C[C@](N)(Cc1ccc(O)c(O)c1)C(=O)O | inactive | inactive | inactive |  | inactive | inactive | inactive |  | inactive | inactive | inactive |  |  |  | inactive |  |  | inactive |  |  |
| Cc1cccc(C)c1 | inactive | inactive | inactive |  |  | inactive | inactive | inactive |  | inactive | inactive |  | inactive | inactive |  |  |  |  |  |  |
| CN(C)CCOC(c1ccccc1)c1ccccc1 | inactive | inactive | inactive |  | inactive | inactive | inactive |  | inactive |  |  |  |  |  | inactive |  |  | inactive |  |  |
| NS(=O)(=O)c1cc2c(cc1Cl)NCNS2(=O)=O | inactive | inactive | inactive |  |  | inactive | inactive |  | inactive |  |  | inactive | inactive | inactive | inactive | inactive | inactive | inactive | inactive | inactive |
| CCCCNC(=O)NS(=O)(=O)c1ccc(C)cc1 | inactive | inactive | inactive |  |  | inactive | inactive | inactive | inactive |  |  | inactive | inactive | inactive | inactive | inactive | inactive | inactive | inactive | inactive |
